HUVEC tox TNFa: cytotoxicity in TNFa-stimulated HUVEC, primary screen, cytotoxicity control for VCAM1 expression modulator project, imaging, Hoechst nuclei count; cell count reduction, % at 2 µM; 93,000 compounds, 0.17% hits; HUVEC TNFalpha-stimulated, Hoechst cell count;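 active = cell count reduction exceeding the screen mean by over 5 SD, scaled to untreated wells per plate, cut at about 78% in these data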;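 also: cells counted after 24 h of TNF alpha exposure following the 1 h pretreatment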
E-sel TNF inh: E-selectin induction blockers in HUVEC – imaging, immunofluorescence, high content, primary screen | HUVEC TNFa-induced E-selectin immunofluorescence | inhibition, % at 2 µM | 120,000 compounds, 0.71% hits | AID 1246, 2008;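 active = inhibition above the batch mean plus 3 SD, and confirmed as a hit on visual image review, cut at about 43% in these data; inconclusive = passes the inhibition cutoff but fails visual image review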
F-actin modifier: modifiers of F-actin cytoskeleton organization, primary screen, imaging, HUVEC, phalloidin staining, high-content imaging; 91,000 compounds, 0.18% hits; HUVEC TNFa F-actin phalloidin imaging; inhibition, % at 2 µM; AID 836, 2007;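 active = inhibition above the batch mean plus 3 SD and confirmed as a hit by visual image inspection, cut at about 30% in these data, passing the limit was not always enough; inconclusive = above the inhibition threshold but rejected on visual inspection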
VCAM1 TNFa inh: inhibitors of TNFa-induced VCAM1 expression, primary screen, imaging, HUVEC, TNFa stimulus, immunofluorescence; HUVEC TNFa-induced VCAM-1 immunofluorescence, high-content imaging; inhibition, % at 2 µM; 95,000 compounds, 0.48% hits; AID 802, 2007;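 active = inhibition above the batch mean plus 3 SD, with images confirmed as a hit by eye, cut at about 37% in these data; inconclusive = inhibition above that limit but hit not confirmed in images; inactive = inhibition not above that limit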
A number is an active result; – = inactive; ? = inconclusive; · = no result given. Only some compounds are listed: those with a hit (about 1.1% of all), similar ones and a draw of the others.

SMILES	HUVEC tox TNFa	E-sel TNF inh	F-actin modifier	VCAM1 TNFa inh
Cc1ccc(C(=O)NCC2CCCO2)cc1N1CCCC1=O (configuration not stated)	–	66	–	–
CCOC1=NC(C(=O)O)c2ccccc2/C(=C(/C)Cl)N1 (configuration not stated)	–	·	–	92
Cn1cc([N+](=O)[O-])c(C(=O)Nc2ccn(Cc3c(F)c(F)cc(F)c3F)n2)n1	–	–	–	–
Cc1c(NC(=O)CN2CCN(c3ccccc3)CC2)c(=O)n(-c2ccccc2)n1C	–	–	–	–
CC(C)NC(=S)Nc1ccc2cn[nH]c2c1	·	–	·	·
Cc1ccc(C(=O)CN(C(=O)c2ccc(Cl)c(Cl)c2)N2C(=O)C3C4C=CC(C4)C3C2=O)cc1 (configuration not stated)	–	–	–	–
COc1ccc(C(C)(C)C)cc1NC(=O)c1cc(S(=O)(=O)N(C)C)ccc1N1CCCC1	·	–	·	·
O=C(NCc1cccnc1)C1CCN(S(=O)(=O)c2cccs2)CC1	–	69	–	–
COc1ccc(/C=N/OCC(=O)N2CC3(C)CC2CC(C)(C)C3)cc1 (configuration not stated)	–	–	–	–
COc1ccc2cc(CN(CCO)C(=O)c3ccccc3F)c(=O)[nH]c2c1	–	100	–	–
C=C(C)c1cccc(C(C)(C)NC(=O)Nc2ncccn2)c1	95	–	74	99
CCOc1ccc(S(=O)(=O)Nc2cc(OC)ccc2OC)cc1	–	·	–	59
O=C(O)C1CCCCC1C(=O)Nc1cc(Cl)ccc1Cl (configuration not stated)	–	–	37	–
CC(=O)C1=C(O)C(=O)N(c2nccs2)C1c1ccccc1 (configuration not stated)	–	–	·	–
CCNc1nc(NCC)n2c(SCc3ccc(F)cc3)nnc2n1	88	–	–	91
Cc1cnc(NC(=O)COc2ccccc2)s1	–	·	·	–
CCN(CC)c1ncnc2sc(C(=O)N3CCN(c4ccccc4)CC3)c(C)c12	·	–	·	·
CN=c1sc2ccccc2n1CC(O)COc1ccccc1 (configuration not stated)	–	·	–	75.0
O=S(=O)(NCC(c1ccco1)N1CCN(c2ccccc2)CC1)c1ccc(F)cc1 (configuration not stated)	·	69	·	·
CCOC(=O)c1c(NC(=O)CCN2C(=O)c3cccc([N+](=O)[O-])c3C2=O)sc(C(=O)OC(C)C)c1C	·	–	·	·
CC1CCN(S(=O)(=O)c2ccc(NC(=O)CSc3nnnn3C)cc2)CC1	–	–	–	–
Cc1cc(-n2nnc3ccccc32)nc2ccccc12	–	–	–	–
O=C(COC(=O)c1ccc(CO)cc1)Nc1ccc(OC(F)F)cc1	·	–	·	·
CCNc1nc(CC)nc2c1oc1ccccc12	·	–	·	·
CCOc1ccc2[nH]c(=O)c(CN(Cc3ccccc3)C(=O)N3CCCC3)cc2c1	–	–	50	–
SMILES	HUVEC tox TNFa	E-sel TNF inh	F-actin modifier	VCAM1 TNFa inh
O=C(OCn1ncc(Br)c(Br)c1=O)c1c(F)cccc1F	–	–	–	74
O=C(C1CC1)N1CCc2cc(Br)cc(S(=O)(=O)NCCCN3CCCC3)c21	·	66	·	·
O=C(NC(NC1CCS(=O)(=O)C1)C(=O)c1cccs1)c1ccccc1 (configuration not stated)	–	–	–	94
CN(C)c1nc(C=C(C#N)C#N)c(Cl)n1-c1ccc(F)cc1	·	87	·	·
CC(OC(=O)CCN1C(=O)c2cccc([N+](=O)[O-])c2C1=O)C(=O)Nc1cc(Cl)cc(Cl)c1 (configuration not stated)	·	95	·	·
COc1ccccc1N1CCN(S(=O)(=O)c2ccc(Br)s2)CC1	–	–	–	–
CCOC(=O)CS(=O)(=O)c1nc(-c2ccccc2)cc(C(F)(F)F)n1	–	67	–	–
N#Cc1cccc(-n2c(-c3ccccc3)nnc2-c2ccccc2)c1C#N	–	100	–	–
C=C(C)CSc1nc2nc(C)c(Br)cc2[nH]1	–	–	–	–
CC(=O)Nc1ccc(S(=O)(=O)n2cnc(C)c2)cc1	98	–	–	91
COc1ccc(NC(=O)c2cc3c(Cl)nc4ccccc4c3s2)c(OC)c1	·	63	·	·
COc1ccc(OC)c(C2C(C(N)=O)=C(C)Nc3nc(CCCO)nn32)c1 (configuration not stated)	–	·	–	–
CC(=O)c1ccc(OC(=O)N(c2ccccc2)c2ccccc2)cc1	–	–	–	–
Cc1csc(NC(=O)CSc2nnc(CCNC(=O)c3cccs3)n2C)n1	–	–	–	–
Cc1ccc(NCc2nnc(SCC(=O)NCCc3ccccc3)n2C)cc1	–	·	–	–
CC(OC(=O)c1ccco1)C(=O)NC1CCCCC1 (configuration not stated)	–	86	–	–
Cc1nc(SCc2ccc(Br)cc2)[nH]c(=O)c1C	–	–	–	67
Cc1ccc2oc(=O)c3cc(C(=O)Nc4cc(-c5cccc(F)c5)no4)sc3c2c1	·	–	·	·

Compound activity deposited in PubChem BioAssay by Columbia University Molecular Screening Center.
